Screening data from PubChem.
Sampled rows, rich in hits. Any-hit rate of the full collection: about 4.9%.
tim23-1 inh = growth inhibitors of tim23-1 mutant yeast, primary screen, luminescence, uHTS; hit rate 1.3% among 330,000; inhibition, % at 20 µM; S. cerevisiae tim23-1 growth, BacTiter-Glo luminescence, 24 h;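 active = growth inhibition of the mutant yeast at or above 50%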;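 also: temperature-sensitive mutant grown at 25 °C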
SKKanGAS inh = S. pyogenes SKKanGAS growth inhibitors in kanamycin, primary screen, streptokinase expression inhibitor project, SKKanGAS strain, BacTiter-Glo luminescence. 6 h. inhibition, % at 7.5 µM. hit rate 1.3% among 300,000. AID 1662, 2009;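 active = mean replicate score, as percent of positive control median, at least 50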;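 also: strain carries kanamycin resistance gene driven by streptokinase promoter and grows in 40 µg/ml kanamycin; loss of luminescence reflects streptokinase promoter inhibition or plain growth inhibition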
NALP1 inh = NALP1 inflammasome inhibitors in reconstituted yeast, colorimetric, S. cerevisiae, triplicate retest; inhibition, % at 10 µM; hit rate 0.61% among 280,000; S. cerevisiae NALP1/ASC/caspase-1 growth, X-gal OD620, 72 h; in the data active = inhibition mostly above about 24%, no sharp cut-off; inactive = mostly below about 32%
tim10-1 inh = growth inhibitors of tim10-1 mutant yeast, primary screen, luminescence, uHTS | S. cerevisiae tim10-1 ts strain growth, BacTiter-Glo, 24 h | inhibition, % at 20 µM | hit rate 2.2% among 330,000;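 active = inhibition of at least 40%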;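 also: mutant grown at 25 °C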
TIM10 inh = growth inhibitors of isogenic TIM10 control yeast, primary screen, counter-screen for tim10-1 yeast inhibitor project, luminescence, uHTS. hit rate 1.4% among 330,000. AID 463195, 2010. S. cerevisiae TIM10 strain growth, BacTiter-Glo luminescence, 24 h. inhibition, % at 10 µM;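 active = inhibition of 40% or more at the single tested concentration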;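 also: wild-type TIM10 isogenic control strain grown at permissive 25 °C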
NALP3 yeast inh = NALP3 inflammasome inhibitors in reconstituted yeast, primary screen, luminescence, uHTS | Yeast reconstituted NLRP3/ASC/caspase-1, beta-gal luminescence, 24 h | inhibition, % at 10 µM | hit rate 0.39% among 330,000 | AID 2825, 2010;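 active = inhibition of 50% or more; inactive = inhibition below 50%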
Of the large screens only hits and unclear results are named; the others gave an inactive call.

Cc1ccc(-c2cc(C(=O)Nc3ccc(S(=O)(=O)Nc4cc(C)on4)cc3)c3ccccc3n2)c(C)c1	SKKanGAS inh 53.7
Cc1cc(C)c2nc(NC(=O)c3cc(C)on3)sc2c1	none
Cc1cc(C)c(C)c(OCC(=O)N2CCOCC2)c1	NALP1 inh 44
COc1ccc(OC)c(/C=C2\S/C(=N/NC(=O)c3ccc4ccccc4c3)NC2=O)c1	SKKanGAS inh 106 (no result: tim23-1 inh, tim10-1 inh, TIM10 inh, NALP3 yeast inh)
O=S(=O)(NC1CCCCC1Nc1ccc(Cl)cc1)c1ccccc1 (stereo unspecified)	none
CC1=CC(C)(C)Nc2ccc(OC(=O)c3ccco3)cc21	none
Cc1c(C(=O)NN)[nH]c2ccc([N+](=O)[O-])cc12	none
C[C@@H]1CN([C@@H](C)CO)C(=O)c2cc(NC(=O)CCN3CCOCC3)ccc2O[C@@H]1CN(C)C(=O)Nc1ccccc1	none (no result: SKKanGAS inh, NALP1 inh)
COc1cccc(OC)c1C(=O)Nc1nc2ccc(S(C)(=O)=O)cc2s1	none
COc1cc(/C=N/NC(=O)c2cccc([N+](=O)[O-])c2)cc(OC)c1O	none
Cc1cc(C)nc(/N=C(\N)Nc2ccc(F)c([N+](=O)[O-])c2)n1	none
O=C1N/C(=N\N=C\c2cccs2)SC1Cc1ccc(Cl)c(Cl)c1 (stereo unspecified)	SKKanGAS inh 56
CCC(CC)NC(=O)C1CCN(S(=O)(=O)c2cccs2)CC1	NALP1 inh 33
CC(C)NC(=O)CSc1ccccc1C(=O)NNC(=O)Cn1ccc(C(F)(F)F)n1	none (no result: NALP1 inh)
O=C(CCS(=O)(=O)c1ccccc1)Nc1nc2cc3c(cc2s1)OCCO3	SKKanGAS inh 61
COc1ccccc1CNCC(=O)Nc1ccc(N(C)C)cc1	none
CC(C)CN(C(=O)COC(=O)CCc1c[nH]c2ccccc12)c1c(N)n(Cc2ccccc2)c(=O)[nH]c1=O	none (no result: NALP1 inh)
Cc1ccc(C)c(C(=O)COC(=O)c2cc(Cl)nc3ccccc23)c1	SKKanGAS inh 54
CC(=O)c1ccc(N2CCN(c3ccccc3O)CC2)c([N+](=O)[O-])c1	none
[O-]/C(=C(\C(=S)NCc1ccccc1)[n+]1ccccc1)c1ccc(Cl)cc1	none
O=C(COC(=O)Cn1cnc2ccccc21)Nc1ccc2c(c1)C(=O)c1ccccc1C2=O	NALP1 inh 50.4
CCOc1ccc(NC(=O)COc2ccc(OC)cc2)cc1	none
CCCCN(Cc1ccccc1)C(=O)C1CCN(S(=O)(=O)c2c(C)noc2C)CC1	NALP1 inh 37
CC(C)=CCC/C(C)=C/CNC(=O)C[C@H]1C[C@H](C(=O)N2CCOCC2)[C@@]2(CCC3CCCC3)c3[nH]c4cc(-c5ccco5)ccc4c3CCN2C1=O	none (no result: SKKanGAS inh, NALP1 inh, NALP3 yeast inh)
Cc1nc(-c2ccccn2)nc(SCC(=O)N2CCOCC2)c1Cl	none (no result: NALP1 inh)
CCN1CCN(C(c2ccc(C(F)(F)F)cc2)c2ccc3cccnc3c2O)CC1 (stereo unspecified)	SKKanGAS inh 99.8
O=C1C=CC(=O)N1c1ccc(OC(F)F)cc1	NALP1 inh 112 (no result: tim23-1 inh, SKKanGAS inh, tim10-1 inh, TIM10 inh, NALP3 yeast inh)
Cc1cc(F)cc(C)c1Cn1cnc2c(cnn2C(C)(C)C)c1=O	none (no result: SKKanGAS inh, NALP1 inh)
Clc1ccc(-c2nnnn2-c2ccc(Cl)c(Cl)c2)cc1Cl	SKKanGAS inh 58.4
COc1ccc(C(NC(C)=O)c2cc(Cl)c3cccnc3c2O)cc1 (stereo unspecified)	SKKanGAS inh 53
O=C(NCC1CCCO1)c1cc2c([nH]c3ccccc32)c(-c2cccc(Cl)c2)n1 (stereo unspecified)	SKKanGAS inh 50
CCCNc1c(NC(=O)C2CCC(C)CC2)c(=O)oc2ccccc12 (stereo unspecified)	none
COc1ccccc1C(=O)Nc1ccc(C(=O)O)cc1	none
Cc1ccc2ccc(C(Nc3ccccn3)c3ccccc3)c(O)c2n1 (stereo unspecified)	SKKanGAS inh 85
CC(=O)c1ccc(N2Cc3ccccc3C2=NC(=O)c2cccs2)cc1	none
CCOC(=O)c1c(O)cc(C)cc1Nc1ccccc1	SKKanGAS inh 51.1
O=C(O)CCn1c(-c2ccccc2)cc2ccccc21	NALP1 inh 34
Cc1cccc(-n2c(N)c(-c3nc4ccccc4n3C)c3nc4ccccc4nc32)c1	SKKanGAS inh 78
O=C(c1ccccc1)c1ccc(OCC(O)CNCc2cccc(Cl)c2)cc1 (stereo unspecified)	none (no result: tim23-1 inh, tim10-1 inh, TIM10 inh, NALP3 yeast inh)
